# Source: PubChem BioAssay AID463173 (ICCB-Longwood Screening Facility, Harvard Medical School, 2010)
# About 4,300 (8.3%) of roughly 52,000 compounds were called active. The entries come from a sample that favours actives as a whole. A number with no mark means an inactive call. No stated cut-off is given here; in the data, active means survival mostly below about 52% (no sharp cut-off); inactive means mostly above about 56%.
# System: DeltatarO mutant
# Test: growth inhibition of S. aureus wild type versus tarO mutant, primary screen, teichoic acid synthesis inhibitors, RN4220, OD600 (AID 463173)
# Details: OD600, 18 h, hits give low values, screened at 18.75 µg/mL (by protocol)
row,Structure (SMILES),survival
1,COc1ccc(S(=O)(=O)N2CCN(Cc3ccc4c(c3)OCO4)CC2)cc1OC,43% (active)
2,CCOc1ccc(-n2ccnc2SCC(=O)Nc2ccc3c(c2)OCO3)cc1,81%
3,COc1cccc(NC(=O)CSc2nnc(-c3cccs3)o2)c1,52%
4,COc1ccc(NS(=O)(=O)c2cc(-c3onc(C)c3C)ccc2C)c(OC)c1,89%
5,Nc1ccc2nc(SCCOc3ccccc3)sc2c1,88%
6,O=C(/C=C/c1ccco1)NC(=S)Nc1ccccc1O,100%
7,COc1cccc(N2CCN(C(=O)CCn3nc(C)c(S(=O)(=O)N4CCCC4)c3C)CC2)c1,92%
8,Cn1nc(-c2ccc(OCC(=O)Nc3ccccc3)cc2)c2ccccc2c1=O,47%
9,Cc1ccc(-n2ncc3c(N4CCN(CCO)CC4)ncnc32)cc1Cl,101%
10,CCN1CCN(CCCNC(=O)c2cc3c(s2)-c2ccccc2OC3)CC1,88%
11,CCc1ccccc1N(C)C(=O)c1cc2c(s1)-c1c(C)cccc1OC2,60%
12,CCC(Sc1ncnc2sc3c(c12)CCCC3)C(=O)OC(C)C (configuration not stated),-7% (active)
13,COc1ccc(/C=C/C(=O)Nc2nc(-c3cccs3)ns2)cc1OC,48%
14,CCOC(=O)CC(NC(=O)CCc1c(C)nc2cc(-c3ccccc3)nn2c1C)c1ccc(C)cc1 (configuration not stated),109%
15,CCc1ccc(CNC(=O)CSc2cc(=O)n(CC)c3ccccc23)cc1,87%
16,O=C(CN1CCC(NC(=O)NC2CCCCC2)CC1)Nc1cccc(I)c1,100%
17,O=c1c(S(=O)(=O)c2cccc(Cl)c2)cn(Cc2ccccc2)c2cc(N3CCCCC3)c(F)cc12,89%
18,CCOc1ccc(-c2nc3c(c(CC)nn3-c3ccccc3)c3cc(OC)c(OC)cc23)cc1,78%
19,CCCCOc1nnc(-c2ccc(OCC)cc2)c2ccccc12,-12% (active)
20,CCCn1c2ccccc2c2cnn(CC(=O)NCCc3ccc(OCC)cc3)c(=O)c21,-5% (active)
21,Cc1ccc(Cl)cc1-n1ncc2c(NC3CCCCC3)ncnc21,54%
22,COc1ccc(-c2cc(C(=O)N3CCN(c4ccc(F)cc4)CC3)no2)cc1OC,57%
23,Cc1ccc(-c2cc(-c3ccccc3)nc(N3CCCC3)n2)cc1,115%
24,Cc1cc(C)c(OCC(=O)Nc2cccc(-c3nc4ncccc4o3)c2)c(Br)c1,4% (active)

row,Structure (SMILES),survival
1,COc1ccccc1Nc1nc2ccc(Cl)cc2nc1-n1nc(C)cc1C,133%
2,COc1ccc(Nc2nnc(-c3cc4cc(Cl)ccc4oc3=O)s2)cc1,81%
3,O=C(COc1ccccc1Cl)NCC1(N2CCOCC2)CCCCC1,106%
4,Cc1ccccc1Nc1c(-c2cccc(O)c2)nc2ccc(Br)cn12,64%
5,O=C(CCSCc1ccccc1Cl)N1CCN(c2ccc(F)cc2)CC1,66%
6,CCc1ccc(NC(=O)Cn2nnc(C(=O)Nc3ccc(F)cc3)c2N)cc1,99%
7,Cc1[nH]c2ccccc2c1C1(O)C(=O)N(Cc2ccccc2Cl)c2ccccc21 (configuration not stated),51%
8,CCc1ccccc1NC(=O)CCc1c(C)nc2cc(-c3ccccc3)nn2c1C,59%
9,Cc1c(NC(=O)c2cc(-c3cccc(Cl)c3)on2)c(=O)n(-c2ccccc2)n1C,55%
10,CSc1ccc(CNC(=O)Cn2c(-c3cccs3)cc3cc(F)ccc32)cc1,101%
11,CC1=C(C(=O)Nc2ccccc2C)C(c2ccncc2)n2nc(SCc3ccccc3Cl)nc2N1 (configuration not stated),62%
12,CCCCNC(=O)c1nn(-c2ccc(CC)cc2)nc1CO,41% (active)
13,CC(C)OC(=O)Cn1nnc(-c2ccccc2)n1,82%
14,Cc1ccc(C)c(Cn2c(=O)n(CCc3ccccc3)c(=O)c3c(C)c(C)sc32)c1,112%
15,Cc1ccc(NC(=O)COc2ccc(-c3nn(C)c(=O)c4ccccc34)cc2)c(C)c1,73%
16,CN1CCN(C(=O)/C(=C/c2cccs2)NC(=O)c2cccs2)CC1,74%
17,Cc1ccc(C)c(NC(=O)CN2CCN(C3CCCCC3)C(=O)C2=O)c1,94%
18,COc1ccc(Cl)cc1NC(=O)c1cc(S(=O)(=O)NC2CCCCCC2)ccc1F,71%
19,Cc1ccc(NC(=O)C(Cc2ccccc2)n2cccc2)cc1C (configuration not stated),28% (active)
20,CN(C)CCNC(=O)c1ccc(-n2c(-c3ccccc3)cc3c2CCCC3)cc1,33% (active)
21,COc1cccc(NC(=O)CN(C)S(=O)(=O)c2cccs2)c1,108%
22,O=C(CC1Nc2cccc3cccc(c23)NC1=O)Nc1ccc(F)cc1 (configuration not stated),111%
23,COc1ccc(C2c3cc(OC)c(OC)cc3CC(=O)N2c2ccc(C)c(F)c2)cc1 (configuration not stated),79%
